Mito fusion yeast: inhibitors of mitochondrial division or activators of mitochondrial fusion; 320,000 tested, 0.23% active; AID 485298; S. cerevisiae fusion-defective mutant growth rescue, CellTiterGlo 48 h; Potency, µM (doses to about 46.1 µM), inactives show top-dose growth rescue (activation), usual class: activators; note: potency is the fitted concentration of half-maximal effect; % of control where 0% means no effect; nearly all actives have a fitted effect of over 45% in size
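S. cerevisiae fusion-defective temperature-sensitive mutants (e.g. fzo1-1, mgm1-5) grown 48 h at 37C in YPEG (ethanol/glycerol non-fermentable) medium with 23 nl compound per well; growth rescue read as CellTiterGlo luminescence.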
PTHR1 ag: PTHR1 (human) receptor agonism; Q03431; HEK293 GP2 PTHR1 cells, GloSensor cAMP luminescence, 1 h; Potency, µM (top dose mostly 115 µM), inactives show at the highest dose activation, hits mostly activators; 410,000 tested, 0.075% active; note: potency is the fitted concentration of half-maximal effect; nearly all actives have a fitted effect of over 55% in size
Target sequence (Q03431 whole entry, looked up): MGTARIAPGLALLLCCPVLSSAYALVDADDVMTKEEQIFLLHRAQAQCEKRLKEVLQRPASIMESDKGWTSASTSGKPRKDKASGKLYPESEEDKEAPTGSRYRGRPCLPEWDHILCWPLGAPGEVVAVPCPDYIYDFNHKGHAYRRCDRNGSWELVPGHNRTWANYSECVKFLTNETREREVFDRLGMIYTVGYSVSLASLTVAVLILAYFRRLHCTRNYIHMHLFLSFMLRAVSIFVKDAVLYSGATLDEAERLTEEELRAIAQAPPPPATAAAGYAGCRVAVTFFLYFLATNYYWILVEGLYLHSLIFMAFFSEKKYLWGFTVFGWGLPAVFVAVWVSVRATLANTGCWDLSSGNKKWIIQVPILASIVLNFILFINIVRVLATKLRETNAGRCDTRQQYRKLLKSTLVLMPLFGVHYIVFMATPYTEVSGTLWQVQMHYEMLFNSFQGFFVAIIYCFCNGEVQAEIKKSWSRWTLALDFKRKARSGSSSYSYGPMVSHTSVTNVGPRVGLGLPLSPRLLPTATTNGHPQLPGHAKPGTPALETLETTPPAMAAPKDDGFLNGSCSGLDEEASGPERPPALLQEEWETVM
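HEK-293-derived GP2 cells expressing PTHR1 and a GloSensor cAMP reporter, 3,000/well, plated overnight, given luciferin plus IBMX (each 0.5 mM as added) for 1 h at 37 °C, then compound for 1 h at 37 °C. Luminescence was read after 15 min at room temperature.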
IL2 activator: activates IL-2 in a cell-based reporter assay | IL-2 activation reporter assay, cell-based qHTS; stimulated with anti-CD3/CD4/CD28 beads; in transgenic mouse T cells | activation, % (series mostly up to about 46 µM) | 360,000 tested, 0.065% active | AID 652025; in the data active = activation above about 50%; inconclusive = mostly about 30% to 49%; note: 0% is about no effect
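Unstimulated transgenic mouse T cells; 60-min compound exposure; bead-based TCR/CD4/CD28 stimulation; 18 h culture, 37 degrees C; dual fluorescence (EGFP, DsRed) plate cytometry.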
Chronic BCR inh: blocks chronic active B-cell receptor signaling. ABC-DLBCL IkBa-CBG/CBR reporter, luminescence ratio, 4 h. Potency, µM (doses to about 46.1 µM), for inactives: at the top dose activity change, negative = inhibition, actives largely listed as inhibitors. 340,000 tested, 0.05% active. AID 493014; active = well fitted inhibition curve with a large enough effect in the signal ratio, with a control signal flat, not every such curve was filed as active; inconclusive = small, poorly fitted or top-dose-only effect, or effect the other way, or a change in a side signal; the % refers to the signal ratio;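 note: potency is the fitted concentration of half-maximal effect; plate controls were basal doxycycline-induced cells for no effect and cells given 10 µM MG132 for full effect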
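TMD8 ABC-DLBCL cells carrying doxycycline-inducible green luciferase fused to IkappaBalpha plus unfused red luciferase were exposed to compounds (up to 46 uM) for 4 hrs at 37C. Activity came from the overlap-corrected green/red luminescence ratio.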
TCR act: T cell receptor activation; primary human leukocytes, anti-CD3, IL-2 HTRF, 48 h; Potency, µM (doses to about 9.22 µM), for the others: at the top dose activation of IL-2 secretion, hits mostly activators; 330,000 tested, under 10 active; AID 504894; note: % of control where 0% means no effect
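1) Mix primary human leukocytes, a-CD3 beads and compound. 2) Incubate 48 hr. 3) Add HTRF IL-2 reagents (a-IL-2-K, a-IL-2-d2).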
BRCA1 expr act: activators of BRCA1 expression; 380,000 tested, 1.1% active; AID 624202; Potency, µM (top dose mostly 46.1 µM), inactives show at the highest dose activation, usual class: activators; MCF7-BRCA1-FFLuc reporter, luminescence, 48 h; response scale: scaled: vehicle 0%, 10 µM genistein 100%; note: potency is the fitted concentration of half-maximal effect; nearly all actives have a fitted effect of over 80% in size
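48 h compound treatment of MCF7-BRCA1-FFLuc cells (phenol-red free MEM, 37 °C), then 15 min with luciferase substrate and luminescence imaging.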
Starred values were filed as active, the others as inactive; i = inactive; ? = inconclusive; nt = no result shown; [ ] = remark or other dose. The list is not random: actives were taken first. Their share in the collection is about 1.3%. Unless noted, calls come from the whole dose curve; as a rule, active = well fitted curve in the direction sought with a large enough effect; inconclusive = small, poorly fitted or top-dose-only effect, or another doubt; inactive = no such curve, though single readings can be large; an effect the other way counts as inactive or inconclusive.

SMILES	Mito fusion yeast	PTHR1 ag	IL2 activator	Chronic BCR inh	TCR act	BRCA1 expr act
Clc1ccccc1C1CC(c2ccccc2)=Nc2ccccc2N1 (stereo not drawn)	6.9%	-26.3%	76.6*	11.9%	1.8%	-41.4%
Cc1ccc(Nc2ncnc3nc[nH]c23)cc1	nt	nt	nt	nt	nt	11.2µM*
Cc1ccc(CNC(=O)c2sc3nc4n(c(=O)c3c2C)CCCC4)cc1	nt	i	nt	nt	nt	nt
COc1ccc(-c2nc3ccc(NC(C)=O)cc3c(=O)n2Cc2cccc(Cl)c2)cc1COc1ccc(NC(C)=O)cc1	nt	nt	nt	nt	nt	-18.8%
C=CCc1c(C)nc2c(-c3ccccc3)cnn2c1N1CCOCC1	-18.1%	i	0.2	?	0.9%	2.24µM*
COc1cccc(C(=O)NCC(c2ccco2)N2CCOCC2)c1 (stereo not drawn)	-7.9%	-20.8%	-1.5	10.1%	-4.3%	-9.6%
CCOc1ccc(N2C(=O)c3ccccc3NC2(C)CC)cc1 (stereo not drawn)	-3.4%	-34.5%	0.1	?	5.5%	3.55µM*
O=C(COc1cc(F)ccc1[N+](=O)[O-])Nc1cccc(Br)c1	2.9%	-8.3%	0.1	-0.8%	3.9%	0.0%
CCN(CC)S(=O)(=O)c1cccc(C(=O)NCCc2ccccc2)c1	nt	i	-0.2	nt	-6.3%	6.31µM*
O=C(NCCN1CCOCC1)c1noc2c1CCc1ccccc1-2	4.6%	-31.3%[57.5 µM]	-2.1	13.9%	-16.2%	7.94µM*
Cc1cc(Cl)ccc1OCC(=O)N1CCCCC1	-0.8%	i	2.2	?	1.0%	11.2µM*
Clc1ccc(-c2cn3cccnc3n2)cc1	0.9%	-10.2%	5.4	?	-22.2%	?
COc1ccc(O)c(C(=O)CC(=O)c2ccncc2)c1	nt	i	0.5	nt	7.7%	5.62µM*
O=C(N/N=C/c1ccc2c(c1)OCO2)c1ccccn1	0.1%	-14.0%[57.5 µM]	-0.9	?	-5.5%	-49.9%
C#C[C@]1(O)CCC2C3CCC4=CC(=O)CC[C@@H]4C3CC[C@@]21C (stereo partly drawn)	2.5%	-15.5%	-0.2	?	0.2%	-33.1%
CCOc1ccc(-c2ccc(SCc3ccccn3)nn2)cc1	1.1%	-18.8%	-0.4	-0.3%	nt	4.47µM*
O=C(CCS(=O)(=O)c1ccc(Br)cc1)N1CCN(c2ccccc2)CC1	2.2%	-10.8%	-2.9	5.8%	4.9%	-9.9%
O=C(Nc1nccs1)c1ccc(-c2ccc([N+](=O)[O-])cc2)o1	-2.2%	-3.1%	0.6	?	7.3%	3.16µM*
CCC(=O)CCC(=O)c1ccc2ccccc2c1	-7.9%	-2.5%	1.1	-3.9%	-0.4%[46.1 µM]	7.08µM*
CCCOc1ccc(-c2nc(=S)[nH][nH]2)cc1	21.6%	-11.0%[57.5 µM]	1.2	?	8.1%	3.55µM*
O=C(N/N=C\c1ccc(F)cc1)c1ccc(F)cc1	4.3%	-8.0%	13.0	?	-2.9%	11.2µM*
CN1/C(=C\C(=O)Nc2ccc(F)cc2)C(C)(C)c2ccccc21	10µM*	i	0.4	?	1.7%[46.1 µM]	-12.9%
CN(C)c1ccc(/C=N\NC(=O)c2csnn2)cc1	0.2%	-10.3%	2.1	?	-2.2%	9.3%
Cn1c2cc(B(O)O)sc2c2cnn(Cc3c(F)cccc3Cl)c(=O)c21	-0.4%	nt	nt	?	nt	nt
COc1ccccc1-c1noc(-c2cc(OC)c(OC)c(OC)c2)n1	10.4%	i	-3.5	?	-0.4%[46.1 µM]	-55.2%
SMILES	Mito fusion yeast	PTHR1 ag	IL2 activator	Chronic BCR inh	TCR act	BRCA1 expr act
COc1cccc(Nc2nc3ccc(OC)cc3s2)c1	-3.3%	-16.2%	-3.7	?	4.9%	4.47µM*
COc1ccc(C(CC(=O)c2ccccc2)S(=O)(=O)c2ccc(C)cc2)cc1 (stereo not drawn)	0.2%	-29.7%[57.5 µM]	-2.8	?	2.0%	10µM*
Brc1ccccc1OCCCn1cnc2ccccc21	13.6%	-26.3%	-3.0	17.8%	0.4%	11.2µM*
CC(=O)N[C@@H](Cc1ccc(O)cc1)C(=O)N[C@H](C(=O)N[C@@H](C)C(=O)N[C@H](C#N)CC(=O)O)C(C)C	-2.8%	nt	nt	6.1%	nt	nt
COc1cc(Cl)c(CC(=O)NO)cc1OC	nt	nt	nt	nt	nt	0.0%
Cc1ccc(Nc2nc(N)nc(CSc3nccn3C)n2)c(C)c1	-1.7%	-12.1%	0.6	6.3%	0.8%	7.08µM*
CC(=O)c1ccc(NC(=O)c2cnn3c2NC(=C2CC2)C=C3C(F)F)cc1	nt	nt	nt	nt	nt	19.0%
CCOc1ccc(Nc2oc(-c3ccc(Cl)cc3)nc2C#N)cc1	0.0%	i	2.2	?	0.4%	9.7%
CC(C)c1ccc(NC(=O)c2ccc(F)c(S(=O)(=O)N3CCc4ccccc4C3)c2)cc1	3.8%	-29.2%	nt	13.4%	nt	nt
CCCc1c(C(=O)N/N=C(\C)c2cc(C)sc2C)nnn1-c1nonc1N	nt	i	-3.3	nt	nt	-14.8%
CSc1ccc(-c2nnn(Cc3ccc(Br)cc3)n2)cc1	0.6%	-0.9%	0.2	?	-5.6%	60.3%
O=C(c1cc(-c2ccc(Cl)cc2)on1)N(Cc1cccc(F)c1)Cc1ccco1	nt	-24.9%	nt	nt	nt	-0.3%
CCOc1cccc(C2C=C(c3ccc4c(c3)OCO4)NC(c3ccccc3F)N2)c1O (stereo not drawn)	nt	nt	nt	nt	nt	0.0%
COc1ccc(OC)c(NC(=O)CSc2nc3n[nH]c(C)c3c(=N)n2-c2cccc(Cl)c2C)c1	6.31µM*	-0.7%	-2.9	?	-1.1%	-50.3%
C=C(C)Cn1c(N2CC(C)CC(C)C2)nc2c1c(=O)[nH]c(=O)n2C (stereo not drawn)	25.1µM*	-14.6%	-1.4	?	2.4%	-0.7%
CN=c1sc(C(=O)Nc2cccc(Cl)c2)cc(=O)n1C	6.1%	i	-2.4	-8.3%	-3.4%[46.1 µM]	-39.2%
COC(=O)c1ccc(OCC(=O)c2ccccc2)cc1	-2.7%	i	-2.9	?	-4.6%	11.2µM*
CCOC(=O)c1c(C)[nH]c(C(C)=NNC(=O)c2cccs2)c1C	nt	-12.9%	1.1	?	-0.3%	2.82µM*
Cc1ccccc1-n1nc2c(c1NC(=O)C1CC1)CS(=O)(=O)C2	nt	-20.6%	-1.2	nt	nt	0.2%
CC1CCN(CCc2nc3cc(NC(=O)Nc4ccccc4)ccc3n2C)CC1	-3.3%	i	0.2	-10.0%	0.4%	14.1µM*
COc1ccc(C2NN=C(c3ccc(C)cc3)S2)cc1 (stereo not drawn)	-1.2%	-49.2%	-0.2	-0.4%	-2.6%	1.78µM*
COc1cc2cc(C(=O)N3CCOCC3)cc(-c3ccc(C)cc3)c2cc1OC	?	i	-3.0	15.8µM*	4.1%	-40.5%
COc1ccccc1CC(=O)c1ccc(OCc2ccccc2)cc1	9.5%	-48.8%	-3.2	?	4.9%	8.91µM*
CCNC(=O)c1cc2ccccc2o1	-1.1%	i	3.8	3.3%	0.6%	0.1%
COc1cccc2cc(NC(=O)C3CCCCC3)c(=O)oc12	-0.4%	-54.8%[57.5 µM]	-1.1	?	-3.4%	6.31µM*

Source: PubChem (National Center for Advancing Translational Sciences (NCATS))
